In article PMC11062922 (Nature Chemical Biology, 2023) one finds potency estimated from few doses data, which are given here for ten molecules.

Design in all cases: species or system human, MV4-11 + K-562 + COLO205 + SK-N-BE2 + OVCAR-8
For one assay, the system named is DDR1. The settings on record: read-out: apparent Kd, n = 1.
For the next assay, the system named is DDR2. The settings on record: read-out: apparent Kd, n = 1.
Another assay has as its system FLT3. The settings on record: read-out: apparent Kd, n = 1.
Another assay deals with PIK3CA. The following applies: read-out: apparent Kd; compound concentrations:100 nM and 1000 nM (sheet 'Samples'); n = 1.
Another assay concerns PIK3CD. The following applies: read-out: apparent Kd; compound concentrations:100 nM and 1000 nM (sheet 'Samples'); n = 1.
Another assay concerns SMC4. The following applies: read-out: apparent Kd; compound concentrations:100 nM and 1000 nM (sheet 'Samples'); n = 1.
Another assay concerns ZAK. The following applies: read-out: apparent Kd; compound concentrations:100 nM and 1000 nM (sheet 'Samples'); n = 1.
The test system of a further assay is CSNK2A1;CSNK2A3. The settings on record: read-out: apparent Kd; compound concentrations: 100 nM and 1000 nM (sheet 'Samples'), CATDS: 0.47499416496698399; n = 1.
A further assay relates to CSNK2A2. The settings on record: read-out: apparent Kd; compound concentrations: 100 nM and 1000 nM (sheet 'Samples'), CATDS: 0.52778498170906496; n = 1.
For a further assay, the system named is DCTPP1. The following applies: read-out: apparent Kd; compound concentrations:100 nM and 1000 nM (sheet 'Samples'); n = 1.
The test system of a further assay is JAK2. The settings on record: read-out: apparent Kd; compound concentrations:100 nM and 1000 nM (sheet 'Samples'); n = 1.
Another assay has as its system MAPK14. The settings on record: read-out: apparent Kd, n = 1.
Another assay relates to MAPK8. The settings on record: read-out: apparent Kd; compound concentrations:100 nM and 1000 nM (sheet 'Samples'); n = 1.
A further assay has as its system MAPK9. The settings on record: read-out: apparent Kd, n = 1.
The subject of the next assay is MAPKAPK2. The following applies: read-out: apparent Kd; compound concentrations:100 nM and 1000 nM (sheet 'Samples'); n = 1.
The next assay has as its system NLK. The settings on record: read-out: apparent Kd; compound concentrations:100 nM and 1000 nM (sheet 'Samples'); n = 1.
In another assay the test system is PIP4K2C. The following applies: read-out: apparent Kd; compound concentrations:100 nM and 1000 nM (sheet 'Samples'); n = 1.
Another assay concerns EPHA7. The settings on record: read-out: apparent Kd; compound concentrations: 100 nM and 1000 nM (sheet 'Samples'), CATDS: 8.9054165794135901E-2; n = 1.
The subject of a further assay is EPHB6. The following applies: read-out: apparent Kd; compound concentrations: 100 nM and 1000 nM (sheet 'Samples'), CATDS: 9.7568833330596599E-2; n = 1.
The subject of another assay is FLT4. The following applies: read-out: apparent Kd; compound concentrations: 100 nM and 1000 nM (sheet 'Samples'), CATDS: 0.353383658165352; n = 1.
Another assay deals with RET. The following applies: read-out: apparent Kd; compound concentrations: 100 nM and 1000 nM (sheet 'Samples'), CATDS: 0.464290470493195; n = 1.
The subject of the next assay is EGFR. The settings on record: read-out: apparent Kd; compound concentrations: 100 nM and 1000 nM (sheet 'Samples'), CATDS: 1; n = 1.
In the next assay the test system is T1, DJA1.
T1 construct: gene DNAJA1
The following applies: read-out: apparent Kd, compound concentrations: 100 nM and 1000 nM (sheet 'Samples'), n = 1.

The test system of a further assay is PDXK. The settings on record: read-out: apparent Kd; compound concentrations: 100 nM and 1000 nM (sheet 'Samples'), CATDS: 0.22598902737403401; n = 1.
For the next assay, the system named is PIK3CB. The settings on record: read-out: apparent Kd; compound concentrations: 100 nM and 1000 nM (sheet 'Samples'), CATDS: 0.79841434313068305; n = 1.
In the next assay the test system is DYRK1A. The following applies: read-out: apparent Kd; compound concentrations: 100 nM and 1000 nM (sheet 'Samples'), CATDS: 0.12801866170396201; n = 1.
A further assay deals with MAPK10. The following applies: read-out: apparent Kd; compound concentrations: 100 nM and 1000 nM (sheet 'Samples'), CATDS: 0.199019247687024; n = 1.
Another assay deals with MAPK11. The following applies: read-out: apparent Kd; compound concentrations: 100 nM and 1000 nM (sheet 'Samples'), CATDS: 0.17455940008728901; n = 1.
Another assay has as its system DHCR24. The following applies: read-out: apparent Kd; compound concentrations:100 nM and 1000 nM (sheet 'Samples'); n = 1.
In another assay the test system is MCM5. The settings on record: read-out: apparent Kd; compound concentrations:100 nM and 1000 nM (sheet 'Samples'); n = 1.
The mark [1] stands for this setting: compound concentrations:100 nM and 1000 nM (sheet 'Samples').

Read-outs that look alike come from different tables or passages of the source.

Take `COC(=O)Nc1nc2cc(Oc3ccc(NC(=O)Nc4cccc(SC)c4)cc3)ccc2[nH]1.Cl` [GW697999A]: the potency estimated from few doses with DDR1 (setting [1]) is 194 nM; in the assay on DDR2 (setting [1]), 618 nM; in the assay with FLT3 (setting [1]), 332 nM; with PIK3CA it was 205 nM; with PIK3CD, 92.1 nM; in the assay on SMC4, 2010 nM. Also, the potency estimated from few doses with ZAK was 1910 nM.

Turning to `CC(=O)c1c(C)c2cnc(Nc3ccn(C)n3)nc2n(C2CCCC2)c1=O` [PFE-PKIS_44], the results for the potency estimated from few doses with CSNK2A1;CSNK2A3 and in the assay on CSNK2A2 were 2260 nM and 1830 nM, respectively.

With `Cl.Cn1c(=O)c(Oc2ccc(F)cc2F)cc2cnc(NC3CCS(=O)(=O)CC3)nc21` [RO3308271-001], the potency estimated from few doses with DCTPP1 is 1310 nM; with JAK2, 494 nM; in the assay with MAPK14 (setting [1]), 16.5 nM; in the assay on MAPK8 it was 922 nM; with MAPK9 (setting [1]), 212 nM; in the assay with MAPKAPK2 it was 13.3 nM. Moreover, the potency estimated from few doses is 1220 nM with NLK and 1310 nM in the assay on PIP4K2C.

As to `Nc1ncnc2occ(-c3ccc(NC(=O)Nc4cccc(C(F)(F)F)c4)cc3)c12` [GW795493X], the potency estimated from few doses is 405 nM in the assay with DDR1 (compound concentrations: 100 nM and 1000 nM (sheet 'Samples'), CATDS: 0.13274475237022501); 681 nM in the assay with DDR2 (compound concentrations: 100 nM and 1000 nM (sheet 'Samples'), CATDS: 0.11447916272035); 2220 nM in the assay on EPHA7; 1350 nM in the assay on EPHB6; 229 nM in the assay with FLT3 (compound concentrations: 100 nM and 1000 nM (sheet 'Samples'), CATDS: 0.15949914238657301); 34.6 nM in the assay with FLT4. In the assay with RET, the potency estimated from few doses was 21.6 nM.

With `CCCN(CCS(C)(=O)=O)Cc1ccc(-c2ccc3ncnc(Nc4ccc(OCc5cccc(F)c5)c(Cl)c4)c3c2)o1.Cl` [GW621823A], in the assay with EGFR, the potency estimated from few doses is 643 nM.

Regarding `Cc1c(Cn2c3ccccc3n3c(=O)cc(N4CCOCC4)nc23)cccc1C(F)(F)F` [GSK2306394A], the potency estimated from few doses in the assay with DJA1 (CATDS: 0.30097601497631998) was 653 nM; in the assay with PDXK, 1920 nM; in the assay on PIK3CB it was 66.7 nM.

With `C[C@H](CS(C)(=O)=O)Nc1ncc2cc(Oc3ccc(F)cc3F)c(=O)n(C)c2n1` [RO5043312-000], the potency estimated from few doses is 1960 nM with DYRK1A; 398 nM in the assay on MAPK10; 583 nM with MAPK11; 10.8 nM with MAPK14 (compound concentrations: 100 nM and 1000 nM (sheet 'Samples'), CATDS: 0.87257547022931203); 460 nM with MAPK9 (compound concentrations: 100 nM and 1000 nM (sheet 'Samples'), CATDS: 0.189062450586059).

In the case of `CCN1CCN(Cc2ccc(C(=O)Nc3ccc(C)c(Oc4ccc5c(c4)CC(=O)N5)c3)cc2C(F)(F)F)CC1.Cl.Cl` [DDR1-in-1], the values for the potency estimated from few doses in the assay with DDR1 (setting [1]), in the assay on MAPK14 (setting [1]) and with MAPKAPK2 were 363 nM, 958 nM and 858 nM, respectively.

Regarding `O=C1NC(=O)C(N2CCc3ccccc32)=C1c1cccc(Cl)c1` [SB-408010], the potency estimated from few doses was 1900 nM with DHCR24 and 1580 nM in the assay with MCM5.

On to `Cl.Oc1ccc(-c2nc(-c3ccccc3)[nH]c2-c2ccncc2)cc1` [SB-428218-A], for which the potency estimated from few doses in the assay on DJA1 (CATDS: 1) is 108 nM.
